Source: PubChem
PHOSPHO1 inh – PubChem AID 1565; Phosphoethanolamine/phosphocholine phosphatase (Homo sapiens), Q8TCT1; recombinant PHOSPHO1, absorbance phosphatase assay; inhibition, % at 13.3 µM; hit rate 1.1% among 290,000; in the data active means inhibition above about 60%
Target sequence (Q8TCT1 whole entry, looked up): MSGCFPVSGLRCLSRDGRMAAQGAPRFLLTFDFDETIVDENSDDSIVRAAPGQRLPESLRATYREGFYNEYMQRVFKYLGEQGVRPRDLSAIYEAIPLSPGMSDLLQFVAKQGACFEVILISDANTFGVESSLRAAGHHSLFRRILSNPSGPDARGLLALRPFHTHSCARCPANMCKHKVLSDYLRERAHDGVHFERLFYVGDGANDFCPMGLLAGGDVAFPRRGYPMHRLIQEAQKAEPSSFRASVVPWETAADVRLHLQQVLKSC
TPT1 inhibitor – Candida albicans TPT1 enzyme inhibitors, primary screen, biochemical, fluorescence polarization. recombinant caTPT1, FP RNA substrate dephosphorylation. inhibition, % at 5 µM. hit rate 0.81% among 300,000;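 active means inhibition above the mean of all tested compounds plus 3 SD, set per screening campaign, cut at about 24% in these data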
CTSL1 counter – Fasciola hepatica cathepsin L1 inhibitors, primary screen, counter-screen for PFM18AAP inhibitor project, biochemical, QFRET, fluorogenic peptide substrate. hit rate 0.49% among 300,000. recombinant F. hepatica cathepsin L1, Z-Leu-Arg-MCA fluorescence. inhibition, % at 5.96 µM;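 active means inhibition above the mean of all tested compounds plus 3 SD, set per screening campaign, cut at about 17% in these data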
Rpn11 inh – Rpn11 (PSMD14) deubiquitinase inhibitors, primary screen, biochemical, fluorescence polarization, uHTS; AID 588493, 2011; hit rate 0.59% among 360,000; human 26S proteasome, Ub4-pepOG fluorescence polarization; 20S core pre-blocked with epoxomicin; 26S proteasome non-ATPase regulatory subunit 14 (Homo sapiens), O00487; inhibition, % at 20 µM;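 active means inhibition at 20 µM, scaled to each plate's controls, above about 33%, limit read from the data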
CendR NRP1 mod – modulators of CendR peptide binding to NRP-1, primary screen, biochemical, fluorescence polarization, uHTS. Neuropilin-1 (Homo sapiens), O14786. FAM-RPARPAR peptide binding to NRP-1. inhibition, % at 25 µM. hit rate 0.85% among 360,000;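 active means inhibition or corrected inhibition above about 18%, plus a signal ratio from 0.5 to 1.5, limit read from the data, passing the limit was not always enough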
HNF4A DNA FP – change in binding of human HNF4A to DNA, primary screen, biochemical, fluorescence polarization, FITC-DNA; Hepatocyte nuclear factor 4-alpha (Homo sapiens), P41235; 1 h; activity change, % at 10 µM; hit rate 0.3% among 360,000; AID 1224865, 2016; in the data active means activity change above about 30%, passing the limit was not always enough
TPT1 inh confirm – Candida albicans TPT1 inhibitors, confirmation, biochemical, fluorescence polarization, triplicate. AID 2149, 2009. inhibition, % at 5 µM. recombinant caTPT1, RNase T1 coupled. hit rate 74% among 2,400. shares compounds with TPT1 inhibitor;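 active means inhibition above the primary screen limit, the mean inhibition of all tested compounds plus 3 SD, cut at about 25% in these data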
RNase T1 counter – RNase T1 inhibitors, counter-screen for TPT1 inhibitor project, biochemical, fluorescence polarization; shares compounds with TPT1 inhibitor; RNase T1 cleavage, 1536-well; inhibition, % at 5 µM; hit rate 83% among 2,400;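 active means inhibition above the solvent-only control well mean plus 3 SD, limit set per screening run, cut at about 23% in these data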;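 further: inhibitors block cleavage so intact labeled substrate keeps polarization high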
Target sequence (P00651 whole entry, looked up): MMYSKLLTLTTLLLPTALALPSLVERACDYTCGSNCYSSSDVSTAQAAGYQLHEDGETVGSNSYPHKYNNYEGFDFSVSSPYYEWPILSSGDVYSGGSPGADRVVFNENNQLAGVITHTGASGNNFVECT
Large screens that a line does not name were inactive (follow-up assays come after a bar, where shown). This is a sample that favours compounds with a hit; in the whole collection about 3.3% have one here.

Clc1ccc(-c2nnc3n2CCCCS3)cc1	none
O=C1NC(=S)SC1=Cc1ccccc1Cl	none (no result: PHOSPHO1 inh, TPT1 inhibitor, CTSL1 counter)
Cc1ccccc1CN1CCN(CC(=O)NC(C)c2ccccc2)CC1 (centres undefined)	none
CC(=O)Cn1c(CN2CCN(C(=O)c3ccco3)CC2)nc2c1c(=O)n(C)c(=O)n2C	none
NC(=O)c1c(NC(=O)c2ccccc2)sc2c1CCN(Cc1ccccc1)C2	TPT1 inhibitor 70.7 (not shown: Rpn11 inh) | TPT1 inh confirm 55.5 | RNase T1 counter 66.4
CCOC(=O)C1(C)/C(=N/Nc2cccc(Cl)c2)C(=O)C(=O)N1c1ccccc1 (centres undefined)	none
Cn1c(=O)[nH]c2c(c1=O)CCO2	none (no result: PHOSPHO1 inh, TPT1 inhibitor, CTSL1 counter)
COc1ccc(N2CCN(C(=O)c3ccc4c(c3)NC(=O)C(CSCc3c(F)cccc3Cl)N4)CC2)cc1 (centres undefined)	TPT1 inhibitor 65.5 (no result: Rpn11 inh, CendR NRP1 mod, HNF4A DNA FP) | TPT1 inh confirm inactive | RNase T1 counter inactive
CCOC(=O)C1C(=O)C=C(/C=C/c2ccc(N(C)C)cc2)CC1c1ccccc1 (centres undefined)	TPT1 inhibitor 89 (not shown: Rpn11 inh) | TPT1 inh confirm 77 | RNase T1 counter 80
CC(CC1C(C#N)=C(N)SC(N)=C1C#N)c1ccccc1 (centres undefined)	TPT1 inhibitor 60 (not shown: Rpn11 inh) | TPT1 inh confirm 29 | RNase T1 counter 38
N#C/C(C(N)=O)=C1/SC(Cc2ccc(F)cc2)C(=O)N1c1ccccc1 (centres undefined)	TPT1 inhibitor 27.7 | TPT1 inh confirm inactive | RNase T1 counter inactive
Cc1cccc(NC(=O)c2cc(NC(=O)c3ccco3)ccc2Cl)n1	none
CN(C)c1ccc(/C=C(/NC(=O)c2ccccc2)C(=O)NCCCn2ccnc2)cc1	TPT1 inhibitor 134 (not shown: Rpn11 inh) | TPT1 inh confirm 155 | RNase T1 counter 157
CCN1CCN(C(=O)/C=C/c2cccc(Cl)c2)CC1	none
COc1ccc(OCC(=O)Nc2ccc(S(=O)(=O)N3CCCCC3)cc2)cc1	none
CCCCNC(=O)N1CCN(Cc2ccc(F)cc2)CC1	none
CN1CCN(S(=O)(=O)c2ccc(Sc3nnc(-c4cccs4)n3-c3ccccc3)nc2)CC1	TPT1 inhibitor 33.7 | TPT1 inh confirm inactive | RNase T1 counter inactive
CN(C)c1ccc(/C=C2\SC(N3CCCCC3)=NC2=O)cc1	TPT1 inhibitor 106 (not shown: Rpn11 inh) | TPT1 inh confirm 116 | RNase T1 counter 116
CCOc1ccccc1OCCOCCN1CC(C)OC(C)C1 (centres undefined)	none
COc1cc(OC)c(OC)cc1/C=C1\CC(C)C/C(=C\c2cc(OC)c(OC)cc2OC)C1=O (centres undefined)	TPT1 inhibitor 74.0, HNF4A DNA FP 58.4 (not shown: Rpn11 inh) | TPT1 inh confirm 86.6 | RNase T1 counter 94.9
CCN1c2ccccc2-c2nc3ccccc3n2C1c1ccncc1 (centres undefined)	none
Cc1ccc(/C=C2/SC(=O)N(CC(=O)N3CCOCC3)C2=O)s1	none (not shown: Rpn11 inh)
COc1ccc(/C=C/C(=O)C2CC2)cc1Cn1nc(C)c([N+](=O)[O-])c1C	none
Cc1ccc(/C=C/C(=O)c2c(C)cc(C)[nH]c2=O)cc1	none
CN1/C(=C/C2CC(=O)N(c3cccc4ccccc34)C2=O)C(C)(C)c2ccccc21 (centres undefined)	TPT1 inhibitor 37.5 (not shown: Rpn11 inh) | TPT1 inh confirm 54.5 | RNase T1 counter 67.9
O=[N+]([O-])c1ccc(N/N=C/c2c[nH]c3ccccc23)c(S(=O)(=O)Nc2ccc(Cl)cc2)c1	TPT1 inhibitor 36, HNF4A DNA FP 65 (not shown: Rpn11 inh) | TPT1 inh confirm 107 | RNase T1 counter 108
CCCCCN(C(=O)CCC(=O)OCc1cccc(C)c1)c1c(N)n(CCCC)c(=O)[nH]c1=O	none (no result: PHOSPHO1 inh)
CSc1nsc(/C=C/Nc2ccc(O)cc2C)c1C#N	TPT1 inhibitor 26.4 (not shown: Rpn11 inh) | TPT1 inh confirm inactive | RNase T1 counter 33.1
O=c1[nH]c2ccccc2nc1/C=C(\O)C1CC1	TPT1 inhibitor 26.7 | TPT1 inh confirm inactive | RNase T1 counter inactive
